Counter-ions that a name gives are not always drawn. Unmarked numbers belong to inactive results.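 How the source made its calls: for the amine columns active = adjusted P below 0.05 in both replicates with a change the same way and a mean fold change under 0.8 or over 1.25; inactive = the rest.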
system: Klebsiella aerogenes DSM 30053; experiment: fold change of Cadaverine concentration vs plate DMSO controls (fold change (ratio)); higher = more amine produced, active = hit call of the paper (significant change in both replicates, either direction); details: incubation time: 27 h, anaerobic, 37 °C
In short: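 Amine values are fold changes relative to DMSO-only wells on the same plate. They derive from 27 h, 37 °C anaerobic mGAM cultures of four gut bacterial strains in 80 µL wells, dosed at 20 µM final, or 50 µM final for sweeteners. Extraction of the whole culture, LC–triple-quadrupole MS in dynamic MRM mode, external calibration curves and within-batch drift correction were used, with 2 biological replicates averaged.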

Structure (SMILES) | fold change of Cadaverine concentration
CC(=O)S[C@@H]1CC2=CC(=O)CC[C@]2(C)[C@H]2CC[C@@]3(C)[C@@H](CC[C@@]34CCC(=O)O4)[C@H]12 [Spironolactone] (20 µM) | 1
COC(=O)C1=C(C)NC(C)=C(C(=O)OCCN2CCN(C(c3ccccc3)c3ccccc3)CC2)C1c1cccc([N+](=O)[O-])c1 (centres undefined) [Manidipine Dihydrochloride] (20 µM) | 0.997
CC(=O)NS(=O)(=O)c1ccc(NC(=O)c2ccccc2C(=O)O)cc1 [Phthalylsulfacetamide] (20 µM) | 0.992
CN(C/C=C/C#CC(C)(C)C)Cc1cccc2ccccc12 [Terbinafine] (20 µM) | 0.989
Nc1nc2[nH]cnc2c(=S)[nH]1 [Tioguanine] (20 µM) | 0.998
CC(=O)OCC(=O)[C@@]12N=C(C)O[C@@H]1C[C@H]1[C@@H]3CCC4=CC(=O)C=C[C@]4(C)[C@H]3[C@@H](O)C[C@@]12C [Deflazacort] (20 µM) | 0.991
CCCCOCCOCCOCc1cc2c(cc1CCC)OCO2 [Piperonyl butoxide] (20 µM) | 1.02
O=C(Cn1ccnc1[N+](=O)[O-])NCCO [Etanidazole] (20 µM) | 1.11
CCN(CC)CCNC(=O)c1cc(Cl)c(N)cc1OC [Metoclopramide monohydrochloride] (20 µM) | 0.998
CCN(CC)CCNC(C(=O)OCCC(C)C)c1ccccc1 (centres undefined) [Camylofine chlorhydrate] (20 µM) | 0.988
Cc1cc(C)nc(NS(=O)(=O)c2ccc(N)cc2)n1 [Sulfamethazine sodium salt] (20 µM) | 0.995
C/C(O)=C(\C#N)C(=O)Nc1ccc(C(F)(F)F)cc1 [Teriflunomide] (20 µM) | 0.998
NC[C@@H]1O[C@@H](O[C@H]2[C@H](O)[C@@H](O[C@H]3O[C@H](CO)[C@@H](O)[C@H](N)[C@H]3O)[C@H](N)C[C@@H]2N)[C@@H](O)[C@H](O)[C@H]1O [Kanamycin A sulfate] (20 µM) | 1.02
CN[C@@H]1[C@H](O)[C@H](NC)[C@H]2O[C@@]3(O)C(=O)C[C@@H](C)O[C@H]3O[C@@H]2[C@H]1O [Spectinomycin dihydrochloride] (20 µM) | 1.02
CCOC(=O)c1ccc(C#Cc2ccc3c(c2)C(C)(C)CCS3)nc1 [Tazarotene] (20 µM) | 1.04
CCCOc1ccc2[nH]c(NC(=O)OC)nc2c1 [Oxibendazol] (20 µM) | 0.987
CCN(CCCc1ccccc1)CCCc1ccccc1 [Alverine citrate salt] (20 µM) | 1.02
CO[C@@H]1[C@@H](OC(N)=O)[C@@H](O)[C@H](Oc2ccc3c(O)c(NC(=O)c4ccc(O)c(CC=C(C)C)c4)c(=O)oc3c2C)OC1(C)C [Novobiocin sodium salt] (20 µM) | 1
CCOC(N)=O [Urethane] (20 µM) | 1.03
CCN1CCN(C(=O)N[C@@H](C(=O)N[C@@H]2C(=O)N3[C@@H]2SC(C)(C)[C@@H]3C(=O)O)c2ccccc2)C(=O)C1=O [Piperacillin sodium salt] (20 µM) | 1.03

Structure (SMILES) | fold change of Cadaverine concentration
CC1CCc2cc(F)cc3c(=O)c(C(=O)O)cn1c23 (centres undefined) [Flumequine] (20 µM) | 0.975
CO/N=C1\CN(c2nc3c(cc2F)c(=O)c(C(=O)O)cn3C2CC2)CC1CN (centres undefined) [Gemifloxacin mesylate] (20 µM) | 0.992
C=CCOc1ccc(CC(=O)O)cc1Cl [Alclofenac] (20 µM) | 0.991
C[C@]12CC[C@H]3[C@@H](CCC4=CC(=O)CC[C@@]43C)[C@@H]1CC[C@@H]2C(=O)CO [Deoxycorticosterone] (20 µM) | 1.03
CCCC(CCC)C(=O)O[C@H]1C[C@H]2CC[C@@H](C1)[N+]2(C)C [Anisotropine Methylbromide] (20 µM) | 0.99
Cc1cn(-c2cc(NC(=O)c3ccc(C)c(Nc4nccc(-c5cccnc5)n4)c3)cc(C(F)(F)F)c2)cn1 [Nilotinib] (20 µM) | 1.01
OCCN1CCN(CC/C=C2/c3ccccc3Sc3ccc(C(F)(F)F)cc32)CC1 [Flupentixol dihydrochloride cis-(Z)] (20 µM) | 1.02
N#Cc1cc(NC(=O)C(=O)O)c(Cl)c(NC(=O)C(=O)O)c1 [Lodoxamide] (20 µM) | 0.997
O=P(O)(O)C(Cl)(Cl)P(=O)(O)O [Clodronate disodium] (20 µM) | 1
CC(=O)N[C@@H](CCC(N)=O)C(=O)O [Acetyl-L-glutamine] (20 µM) | 0.99
CC(=O)N(CC(O)CO)c1c(I)c(C(=O)NCC(O)CO)c(I)c(C(=O)NCC(O)CO)c1I (centres undefined) [Iohexol] (20 µM) | 1
Cc1cc2nc3c(=O)[nH]c(=O)nc-3n(C[C@H](O)[C@H](O)[C@H](O)CO)c2cc1C [Riboflavine] (20 µM) | 0.994
CC(=O)CC(c1ccc([N+](=O)[O-])cc1)c1c(O)c2ccccc2oc1=O (centres undefined) [Acenocoumarol] (20 µM) | 1.01
O=C1CCc2ccc(OCCCCN3CCN(c4cccc(Cl)c4Cl)CC3)cc2N1 [Aripiprazole] (20 µM) | 0.976
Nc1nc(/C(=C/CC(=O)O)C(=O)N[C@@H]2C(=O)N3C(C(=O)O)=CCS[C@H]23)cs1 [Ceftibuten] (20 µM) | 1.07
C=C(CC)C(=O)c1ccc(OCC(=O)O)c(Cl)c1Cl [Ethacrynic acid] (20 µM) | 0.999
C[C@H](N[C@@H](CCc1ccccc1)C(=O)O)C(=O)N1CCC[C@H]1C(=O)O [Enalaprilat dihydrate] (20 µM) | 0.991
O=C1c2ccccc2S(=O)(=O)N1CCCCN1CCN(c2ncccn2)CC1 [Ipsapirone] (20 µM) | 1
Cn1c(=O)c2c(ncn2CC2OCCO2)n(C)c1=O [Doxofylline] (20 µM) | 0.993

— the supplement of paper PMC12494721
